Drawing on PubChem BioAssay (EPA / NIEHS), this text covers outcome and AC50 for six compounds.

“And” between values parts separate entries of the source, which are not always exact repeats. Identical values can stand only once. Records with an inconclusive call do not appear. The source made the active and inactive calls. How the source made its calls, unless noted: active means hit-call score of the fitted dose curve at least 0.9, where 1 is the maximum; inactive means score below 0.9.

The target of test [1] is Nucleoli Translocation, AR (gene 367) (UniProt P10275). Put plainly: UPITT_HCI_U2OS_AR_TIF2_Nucleoli_Antagonist: University of Pittsburgh U2OS Androgen Receptor-Transcriptional Intermediary Factor 2 (AR-TIF2) Antagonism High Content Imaging Assay for Nucleoli Translocation (AID 2283997; active means hit-call score of the fitted dose curve at least 0.9, where 1 is the maximum). In a few lines: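 An antagonist-mode imaging screen: engineered U2OS (AR-RFP, TIF2-GFP) exposed to 20 uM compound, 0.2% DMSO. Activity reflects nucleolar red fluorescence change relative to DHT baseline.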

For test [2] the target is unchanged. Put plainly: UPITT_HCI_U2OS_AR_TIF2_Nucleoli_Agonist: University of Pittsburgh U2OS Androgen Receptor-Transcriptional Intermediary Factor 2 (AR-TIF2) Agonism High Content Imaging Assay for Nucleoli Translocation (AID 2283998; active means hit-call score of the fitted dose curve at least 0.9, where 1 is the maximum). In a few lines:
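U2OS cells expressing RFP-tagged human AR and GFP-tagged TIF2; red fluorescence in nucleoli quantified by high-content imaging. Primary screen at 20 uM final (0.2% DMSO); concentration-response 0.195–50 uM (0.5% DMSO), fitted upward versus DMSO.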

The target of test [3] is Ratio of Nucleoli Translocation and Cytoplasm, AR (gene 367) (UniProt P10275). Description: UPITT_HCI_U2OS_AR_TIF2_Nucleoli_Cytoplasm_Ratio_Antagonist: University of Pittsburgh U2OS Androgen Receptor-Transcriptional Intermediary Factor 2 (AR-TIF2) Antagonism High Content Imaging Assay for Ratio of Nucleoli Translocation and Cytoplasm (AID 2283999; active means hit-call score of the fitted dose curve at least 0.9, where 1 is the maximum;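 further: antagonists lower the DHT-driven ratio of nucleolar to cytoplasmic red signal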). In a few lines: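 Compounds were added to U2OS cells carrying red-fluorescent AR and green-fluorescent TIF2, first at 20 uM, with hits confirmed in triplicate and titrated from 0.195 to 50 uM. Nucleolar versus cytoplasmic AR-RFP fluorescence was then quantified by imaging, with analysis relative to DHT.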

The target is the same in test [4]. Put plainly: UPITT_HCI_U2OS_AR_TIF2_Nucleoli_Cytoplasm_Ratio_Agonist: University of Pittsburgh U2OS Androgen Receptor-Transcriptional Intermediary Factor 2 (AR-TIF2) Agonism High Content Imaging Assay for Ratio of Nucleoli Translocation and Cytoplasm (AID 2284000; active means hit-call score of the fitted dose curve at least 0.9, where 1 is the maximum;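 further: hits raise the red nucleolar to cytoplasm ratio above vehicle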). In a few lines:
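Primary screen at 20 uM final (0.2% DMSO), then triplicate confirmation and dose-response from 0.195 to 50 uM final (0.5% DMSO). Cells: U2OS with AR-RFP and TIF2-GFP. Endpoint is the nucleoli/cytoplasm red-fluorescence ratio, gain-of-signal vs DMSO.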

Test [5] is described as follows: CCTE_Harrill_HTTr_Viability_MCF7: CCTE's 6-hour Cell Viability Assessment for the High-Throughput Transcriptomics (HTTr) Platform, in MCF-7 cells cultured in DMEM + 10% fetal bovine serum, Harrill Lab (AID 2284010). In a few lines:
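Read-out is propidium iodide gain of signal by high-content imaging, reflecting membrane integrity loss. Measurements are taken 6 h after dosing, eight concentrations per chemical, with DMSO serving as baseline for bidirectional curve fitting.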

The nature of test [6]: CCTE_Harrill_HTTr_Apoptosis_MCF7: CCTE's 6-hour Apoptosis Assessment for the High-Throughput Transcriptomics (HTTr) Platform, in MCF-7 cells cultured in DMEM + 10% fetal bovine serum, Harrill Lab (AID 2284011). In a few lines:
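MCF-7 cells in DMEM + 10% FBS exposed 6 h to chemicals over an eight-point dilution series. Caspase-3/7 activation imaged by high-content CellEvent Green staining; fitted bidirectionally versus DMSO.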

Test [7] can be described thus: CCTE_Harrill_HTTr_CellCount_MCF7: CCTE's Cell Proliferation Assessment for the High-Throughput Transcriptomics (HTTr) Platform, Harrill Lab (AID 2284012; active means hit-call score of the fitted dose curve at least 0.9, where 1 is the maximum;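 further: cells exposed to compound for six hours; intended direction is loss of nuclei count meaning fewer cells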). The procedure, abridged: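 Cell count served as viability reporter: loss of Hoechst-stained nuclei, counted by high content imaging, marks decreased growth or survival. Exposure was 6 h in MCF-7 cells across eight concentrations, with DMSO as baseline.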

Another test concerns DIO1 (gene 1733). Put plainly: CCTE_GLTED_hDIO1: CCTE's human Deiodinase 1 (DIO1) Inhibition Assay, Great Lakes Toxicology and Ecology Division (GLTED) Lab (AID 2283987; active means hit-call score of the fitted dose curve at least 0.9, where 1 is the maximum;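 further: isolated human DIO1 enzyme in a cell-free setup rather than cells; enzyme activity read as free iodide liberated from substrate via Sandell-Kolthoff colorimetry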). The procedure, abridged:
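Cell-free human DIO1 enzyme incubated 3 h with test chemical; iodide freed from substrate then measured by Sandell-Kolthoff absorbance. Run in triplicate; loss of signal relative to DMSO taken as inhibition.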

Test [8] can be described thus: CCTE_Simmons_MITO_basal_resp_rate: CCTE's HepG2 Seahorse XF Respirometric Screening Assay at Basal Respiratory State, Simmons Lab (AID 2284001). The following applies: actives raise or lower the signal. In a few lines: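 Readout is oxygen consumption rate after test compound injection, measured by Seahorse XF in HepG2 cells. Seven concentrations from 125 nM up to 100 uM final are tested, and activity in either direction is fitted against DMSO.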

A short description of test [9]: CCTE_Simmons_MITO_inhib_resp_rate: CCTE's HepG2 Seahorse XF Respirometric Screening Assay at Inhibited Respiratory State [full ETC block], Simmons Lab (AID 2284006). The following applies: actives raise or lower the signal. In a few lines: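 Seahorse respirometry, HepG2, 72 min total, 6-min mix/measure cycles. Cpd 125 nM–100 uM final ×7, n=3 biological. Sequential FCCP, rotenone/antimycin A; inhibited-respiration OCR, bidirectional fit vs DMSO.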

Test [10] is described as follows: CCTE_Shafer_MEA_acute_spike_number: CCTE's Neural Acute Assay for Total Number of Spikes, Shafer Lab (AID 2284008).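 On AC50: curve fitted for decrease in spike count so AC50 reflects inhibitors.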 The procedure, abridged: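 Rat primary cortical neurons on 48-well MEA plates, DIV 13 or 15, at 37 C. 40 min baseline then 40 min with compound (0.03-40 uM); spikes detected at 8x rms noise, expressed as percent change from baseline.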
Test [11] in a line: CCTE_Shafer_MEA_acute_firing_rate_mean: CCTE's Neural Acute Assay for Mean Firing Rate, Shafer Lab (AID 2284009).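 Further: analyzed for loss of signal so actives lower firing rate relative to DMSO.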 The procedure, abridged:
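Spontaneous spiking of primary rat cortical networks, DIV 13/15, 37 C. Compound 0.03-40 uM, n ≥3 wells; 40 min baseline vs 40 min treated. Endpoint fitted in loss-of-signal direction against DMSO.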

Test [12] is described as follows: CCTE_Shafer_MEA_acute_burst_number: CCTE's Neural Acute Assay for Single-Electrode Bursts, Shafer Lab (AID 2284013). The procedure, abridged:
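Burst totals were derived with adaptive spike detection (8x rms threshold) on filtered signals from rat cortical cultures; change relative to pre-treatment baseline after 40-min compound exposure (0.03-40 uM) was fitted in the negative direction against DMSO.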

The nature of test [13]: CCTE_Shafer_MEA_acute_burst_duration_mean: CCTE's Neural Acute Assay for Mean Burst Duration, Shafer Lab (AID 2284014).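 Further: hits are decreases in mean burst duration relative to DMSO controls.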 In a few lines:
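Acute exposure of mature rat cortical networks (DIV 13 or 15) grown on microelectrode arrays to 0.03-40 uM compound. Mean burst duration compared with the 40-min pre-dose baseline over a 40-min post-dose recording at 37 C.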

A short description of test [14]: CCTE_Simmons_MITO_viability: CellTiter-Glo Viability Assessment for CCTE's HepG2 Seahorse XF Respirometric Screening Assay [post-hoc], Simmons Lab (AID 2284007; active means hit-call score of the fitted dose curve at least 0.9, where 1 is the maximum;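 on AC50: cells exposed to chemical for 90 min before the ATP read; actives lower ATP signal relative to DMSO baseline meaning reduced viability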). In a few lines:
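Cytotoxicity readout: ATP quantitation via luciferase in HepG2 cells treated 90 min with seven titrated concentrations (125 nM to 100 uM, final). Curves fitted relative to DMSO negative control, three biological replicates per concentration.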

The nature of test [15]: CCTE_Harrill_HTTr_Apoptosis_DMEM_12hr: (Pilot) CCTE's 12-hour Apoptosis Assessment for the High-Throughput Transcriptomics (HTTr) Platform, in MCF-7 cells cultured in DMEM + 10% fetal bovine serum, Harrill Lab (AID 2283982). In a few lines:
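Caspase-3/7 activity was measured by high-content imaging (CellEvent Caspase 3/7 Green) after a 12-hour exposure of MCF-7 cells grown in DMEM with 10% FBS. Eight-point concentration series, fitted bidirectionally against vehicle.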

Test [16] in a line: CCTE_Harrill_HTTr_Apoptosis_DMEM_24hr: (Pilot) CCTE's 24-hour Apoptosis Assessment for the High-Throughput Transcriptomics (HTTr) Platform, in MCF-7 cells cultured in DMEM + 10% fetal bovine serum, Harrill Lab (AID 2283983). The procedure, abridged: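 Caspase-3/7 activity read by high-content imaging (CellEvent Green reagent) 24 h after dosing. MCF-7 cells grown in DMEM with 10% FBS received an eight-point concentration series; fits were bidirectional versus DMSO.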

The nature of test [17]: CCTE_Harrill_HTTr_Apoptosis_PRF_DMEM_6hr: (Pilot) CCTE's 6-hour Apoptosis Assessment for the High-Throughput Transcriptomics (HTTr) Platform, in MCF-7 cells cultured phenol red-free DMEM + 10% charcoal-stripped fetal bovine serum, Harrill Lab (AID 2283984). The procedure, abridged:
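Caspase-3/7 activity (CellEvent Green) read by high-content imaging 6 h after dosing, eight concentrations. Cells: MCF-7, phenol red-free DMEM with 10% charcoal-stripped serum. Curves fit both directions against DMSO.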

Test [18] is described as follows: CCTE_Harrill_HTTr_Apoptosis_PRF_DMEM_12hr: (Pilot) CCTE's 12-hour Apoptosis Assessment for the High-Throughput Transcriptomics (HTTr) Platform, in MCF-7 cells cultured in phenol red-free DMEM + 10% charcoal-stripped fetal bovine serum, Harrill Lab (AID 2283985). The procedure, abridged: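 Caspase-3/7 activity by CellEvent Green high content imaging after 12 h compound exposure (eight concentrations) in MCF-7 grown in phenol red-free DMEM plus 10% charcoal-stripped serum; DMSO as baseline.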

A short description of test [19]: CCTE_Harrill_HTTr_Apoptosis_PRF_DMEM_24hr: (Pilot) CCTE's 24-hour Apoptosis Assessment for the High-Throughput Transcriptomics (HTTr) Platform, in MCF-7 cells cultured in phenol red-free DMEM + 10% charcoal-stripped fetal bovine serum, Harrill Lab (AID 2283986). The procedure, abridged: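 Eight concentrations tested for 24 h on MCF-7 grown in charcoal-stripped serum, phenol red-free DMEM. High content imaging of CellEvent Caspase 3/7 Green signal gives apoptosis read-out, fitted both ways relative to DMSO.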

Sequence of Ratio of Nucleoli Translocation and Cytoplasm, AR (gene 367) (P10275 whole entry, looked up): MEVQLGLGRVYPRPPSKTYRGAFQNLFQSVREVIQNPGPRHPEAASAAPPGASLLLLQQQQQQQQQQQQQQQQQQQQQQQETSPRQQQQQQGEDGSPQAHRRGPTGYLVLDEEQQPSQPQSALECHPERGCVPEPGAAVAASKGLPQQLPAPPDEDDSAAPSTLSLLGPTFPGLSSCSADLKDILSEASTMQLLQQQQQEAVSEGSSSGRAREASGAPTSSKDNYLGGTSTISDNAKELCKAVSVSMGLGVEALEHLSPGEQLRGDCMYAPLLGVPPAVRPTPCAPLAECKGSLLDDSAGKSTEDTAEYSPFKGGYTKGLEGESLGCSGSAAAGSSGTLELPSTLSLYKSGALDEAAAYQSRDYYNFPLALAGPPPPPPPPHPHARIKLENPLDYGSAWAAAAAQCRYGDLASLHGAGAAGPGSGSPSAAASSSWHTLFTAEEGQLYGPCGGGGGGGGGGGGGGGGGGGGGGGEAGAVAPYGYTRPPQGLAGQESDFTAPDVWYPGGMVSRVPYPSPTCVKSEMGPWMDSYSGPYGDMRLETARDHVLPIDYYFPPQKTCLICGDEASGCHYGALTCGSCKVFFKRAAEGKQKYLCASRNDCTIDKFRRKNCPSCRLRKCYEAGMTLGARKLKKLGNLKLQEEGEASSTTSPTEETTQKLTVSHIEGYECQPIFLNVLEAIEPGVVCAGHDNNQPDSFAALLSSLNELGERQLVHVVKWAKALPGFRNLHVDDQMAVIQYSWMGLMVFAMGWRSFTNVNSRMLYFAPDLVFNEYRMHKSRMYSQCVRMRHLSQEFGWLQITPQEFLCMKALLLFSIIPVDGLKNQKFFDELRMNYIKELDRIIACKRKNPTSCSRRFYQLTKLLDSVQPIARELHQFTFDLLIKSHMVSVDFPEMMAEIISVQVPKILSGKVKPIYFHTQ
Sequence of Nucleoli Translocation, AR (gene 367) (P10275 whole entry, looked up): as above

Take `CCCCOC(=O)c1ccccc1C(=O)O`: the result in test [1], in test [2], in test [3], in [4], in [5] and in test [6] was inactive. Further, the compound was classed as inactive in test [7].

Broadly, the AC50 is the midpoint of the concentration-response curve, whichever way the signal moves. Consider `CN(C)[C@@H]1C(=O)C(C(N)=O)=C(O)[C@@]2(O)C(=O)C3=C(O)c4c(O)cccc4[C@@](C)(O)[C@H]3[C@H](O)[C@@H]12`, for which, in the test on DIO1 (gene 1733), the AC50 was 29.8 µM (active) and 15.9 µM (active) and 27.1 µM (active). Besides, the call in [8], in test [9], in [10], in test [11], in test [5] and in [6] was inactive. Further, the call in test [7], in test [12] and in test [13] was inactive.

In the case of `CCCOCC(=Nc1ccc(Cl)cc1C(F)(F)F)n1ccnc1`, the AC50 in the test with DIO1 (gene 1733) was 16.2 µM (active); in [14], 18200 nM (active); in test [10], 568 nM (active); in test [11], 571 nM (active); in test [12], 686 nM (active); in test [13], 6290 nM (active). Also, the compound was classed as inactive in [8], in test [9], in test [5], in test [6] and in [7].

Take `CON=C(C(=O)OC)c1ccccc1CON=C(C)c1cccc(C(F)(F)F)c1`: the outcome in test [15], in test [16], in [17], in [18], in test [19] and in test [14] was inactive. Further, the result in test [5], in test [6] and in test [13] was inactive. Besides, the half-maximal activity concentration (AC50) is 8730 nM (active) in test [8]; 14800 nM (active) in [9]; 183 nM (active) in test [10]; 183 nM (active) in [11]; 191 nM (active) in test [12].

As for `COc1ccc(C(=CC(=O)N2CCOCC2)c2ccc(Cl)cc2)cc1OC`, the half-maximal activity concentration (AC50) in test [1] was 3210 nM (active); in test [3], 2520 nM (active). Also, the outcome in test [2], in [4], in test [5], in [6] and in test [7] was inactive.

In the case of `CCOC(=O)CC(SP(=O)(OC)OC)C(=O)OCC` (stereo unspecified), the outcome (in the test with DIO1 (gene 1733); in [10]; in test [11]; in [5]; in test [6]; in test [12]) was inactive. For the same compound, in test [13], the outcome was inactive.
